The source of these data is PubChem BioAssay (Tox21).

Inconclusive results are not listed. Where a call stands in place of a potency, no number is given. Activity calls are given as the source filed them. Calls follow the shape of the dose curve; as a rule, active = well fitted curve in the direction sought with a large enough effect in the repeat runs; inconclusive = weak or mixed curves; inactive = no such curve, though single readings can be large; an effect the other way counts as inactive or inconclusive.

One assay is described as follows: A CellTox Green Cytotoxicity Assay to monitor cytotoxicity in HEK293 cells - 8 hour (AID 1224884). Also: nearly all actives have a fitted effect of over 35% in size. The following applies: CellTox Green fluorescence; series mostly up to 76.8 µM; cytotoxicity increase: at the top concentration. The method in brief:
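Nonlytic real-time cytotoxicity: HEK293 + CellTox Green reagent plated, 5 h preincubation, pintool compound addition (23 nL in DMSO), 37 C for 40 h, fluorescence measured at successive time points.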
Regarding `CN(C)CCC#N`, the Potency result is “inactive”.

In the case of `CCCOC(=O)c1ccccc1C(=O)OCCC`, the Potency entry is “inactive”.

Turning to `CNC(=O)Oc1cccc2ccccc12`, the Potency result was “inactive”.

As to `O=C(O)C1C(C(=O)O)C2(Cl)C(Cl)=C(Cl)C1(Cl)C2(Cl)Cl` (stereo not given), the Potency result is “inactive”.

As for `c1ccc2c(c1)CCCC2`, the Potency entry is “inactive”.

Take `O=[N+]([O-])c1ccc(Cl)cc1`: the Potency result was “inactive”.

Regarding `CC(C)(C)C(=O)CCl`, the Potency entry is “inactive”.

For the compound `Nc1nc(N)nc(NC2CC2)n1`, the Potency entry is “inactive”.

Take `CN(C)C(=O)C(c1ccccc1)c1ccccc1`: the Potency entry was “inactive”.

For the compound `C/C=C/c1ccc2c(c1)OCO2`, the Potency result is “inactive”.

Regarding `COP(=S)(OC)SCN1C(=O)c2ccccc2C1=O`, the Potency entry was “inactive”.

Take `CC[N+](=O)[O-]`: the Potency entry is “inactive”.

Take `Sc1ccccc1`: the Potency entry is “inactive”.

In the case of `CCSC(=O)N1CCCCCC1`, the Potency entry was “inactive”.

Regarding `Cl[C@H]1OCCO[C@@H]1Cl`, the “cytotoxicity increase” value was -2.08% (inactive).

As for `C=CC(=O)OCC(CC)CCCC` (stereo not given), the Potency entry was “inactive”.

Regarding `O=[N+]([O-])c1cc([As](=O)(O)O)ccc1O`, the Potency entry is “inactive”.

As for `CCOc1ccc(N)cc1`, the Potency result was “inactive”.

Turning to `Nc1ccc(N)cc1`, the Potency entry is “inactive”.

For the compound `CCNc1nc(Cl)nc(NC(C)C)n1`, the Potency entry is “inactive”.

Take `C=CC#N`: the Potency result was “inactive”.

As for `C=C(C)C(=O)OCC(CC)CCCC` (stereo not given), the Potency entry was “inactive”.

For `Cc1cc(Cl)ccc1OC(C)C(=O)O` (stereo not given), the Potency entry is “inactive”.

Regarding `CCCCC(CC)C(=O)Cl` (stereo not given), the Potency entry is “inactive”.

For the compound `COc1cc(-c2ccc(N)c(OC)c2)ccc1N`, the Potency entry is “inactive”.

Consider `O=P1(NCCCl)OCCCN1CCCl` (stereo not given), for which the Potency result was “inactive”.

In the case of `O=C(O)C(Br)Br`, the Potency result was “inactive”.

`Cc1cccc(C)c1NC(=O)CN1CCCC1=O`: the Potency entry is “inactive”.

With `[N-]=[N+]=CC(=O)OC[C@H](N)C(=O)O`, the “cytotoxicity increase” value is -7.19% [at 35.3 µM] (inactive).

On to `OCc1ccco1`, for which the Potency entry is “inactive”.

Another assay is described as follows: qHTS RealTime-Glo MT Cell Viability Assay in HepG2 cells - 16 hour (AID 1224885). Also: nearly all actives have a fitted effect of over 50% in size. The following applies: RealTime-Glo luminescence; series mostly up to 76.8 µM; activity change, negative = cytotoxic: at the top concentration. An outline of the steps: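 Cell number in HepG2 cultures estimated from NanoLuc luminescence generated by metabolic reduction of a prosubstrate by living cells. The homogeneous, nonlytic format allowed repeated reads at 0, 8, 16, 24, 32 and 40 h of compound exposure.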
For orientation: In qHTS, concentration-response curves come from the screen itself.
As for `CN(C)CCC#N`, the result was inactive.

On to `CCCOC(=O)c1ccccc1C(=O)OCCC`, for which the compound was classed as inactive.

`CNC(=O)Oc1cccc2ccccc12`: the compound was classed as inactive.

Regarding `O=C(O)C1C(C(=O)O)C2(Cl)C(Cl)=C(Cl)C1(Cl)C2(Cl)Cl` (stereo not given), the outcome was inactive.

For `c1ccc2c(c1)CCCC2`, the outcome was inactive.

As for `O=[N+]([O-])c1ccc(Cl)cc1`, the outcome was inactive.

For `CC(C)(C)C(=O)CCl`, the result was inactive.

On to `Nc1nc(N)nc(NC2CC2)n1`, for which the outcome was inactive.

For `CN(C)C(=O)C(c1ccccc1)c1ccccc1`, the call was inactive.

Take `C/C=C/c1ccc2c(c1)OCO2`: the call was inactive.

For the compound `COP(=S)(OC)SCN1C(=O)c2ccccc2C1=O`, the call was inactive.

Take `CC[N+](=O)[O-]`: the compound was classed as inactive.

Regarding `Sc1ccccc1`, the compound was called inactive.

Take `CCSC(=O)N1CCCCCC1`: the compound was called inactive.

For the compound `Cl[C@H]1OCCO[C@@H]1Cl`, the result was inactive.

On to `C=CC(=O)OCC(CC)CCCC` (stereo not given), for which the compound was called inactive.

With `O=[N+]([O-])c1cc([As](=O)(O)O)ccc1O`, the compound was classed as inactive.

Consider `CCOc1ccc(N)cc1`, for which the compound was called inactive.

For `Nc1ccc(N)cc1`, the call was inactive.

For `CCNc1nc(Cl)nc(NC(C)C)n1`, the call was inactive.

`C=CC#N`: the result was inactive.

Regarding `C=C(C)C(=O)OCC(CC)CCCC` (stereo not given), the compound was called inactive.

As to `Cc1cc(Cl)ccc1OC(C)C(=O)O` (stereo not given), the outcome was inactive.

As for `CCCCC(CC)C(=O)Cl` (stereo not given), the compound was classed as inactive.

As for `COc1cc(-c2ccc(N)c(OC)c2)ccc1N`, the call was inactive.

Take `O=P1(NCCCl)OCCCN1CCCl` (stereo not given): the compound was called inactive.

For the compound `O=C(O)C(Br)Br`, the compound was classed as inactive.

Take `Cc1cccc(C)c1NC(=O)CN1CCCC1=O`: the compound was called inactive.

As for `[N-]=[N+]=CC(=O)OC[C@H](N)C(=O)O`, the outcome was inactive.

Regarding `OCc1ccco1`, the result was inactive.
